# Source: PubChem BioAssay AID540356 (Broad Institute, 2011)
# The whole screen tested about 2,500 compounds, of which about 360 (14%) were called active. These entries were drawn from the full list. Unmarked numbers belong to inactive results.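 The calls were made as follows: active = signal-lowering compounds whose fitted half-maximal concentration AC50 is no higher than ten times their top tested concentration; inconclusive = flat curve with 30 to 70% inhibition, or poor fit; inactive = flat within 30%, signal increase, or AC50 above limit.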
# Experiment: non-specific inhibitors of H2O2 luminol chemiluminescence – biochemical, luminescence, no ALR or DTT, cherry-pick, artefact control for ALR inhibitor project, dose response (AID 540356);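 as to activity change, negative = inhibition: 0% = median of neutral control wells and -100% = median of quercitin 100 µM wells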
# Conditions: HRP/H2O2 luminol luminescence counterscreen; series mostly up to 10 µM; activity change, negative = inhibition: at the top concentration
SMILES,"activity change, negative = inhibition [%]",AC50
O=C(O)c1cc(O)ccc1NC(=O)c1cccc2ccccc12,-8.12,–
C/C(=N\Nc1cccc(Cl)c1)c1ccncc1,3.05,–
O=C(O)CCCN1C(=O)/C(=C\c2ccc(-c3nc4ccccc4s3)o2)SC1=S,-3.96,–
COc1cc(/C=N/Nc2ccc([N+](=O)[O-])cn2)cc(OC)c1O,-0.153,–
N#CC1=C(N)n2c(s/c(=C\c3cccs3)c2=O)=C(C#N)C1c1cccs1 (stereo not given),-4.78,–
CC(C)c1ccc(NC2CCCN(C(=O)c3cscn3)C2)cc1 (stereo not given),-3.5,–
O=C(CCn1cnc2ccccc21)N/N=C/c1ccc(O)cc1,–,9.88 µM (active)
C/C(=N\Nc1ccc(C(=O)O)cc1)c1ccc(Br)cc1,0.548,–
Cc1ccc(NC(=O)CCC(=O)N/N=C/c2ccc(O)cc2)cc1,-3.47,–
COc1cc(/C=N/NC(=O)c2cccc([N+](=O)[O-])c2)cc(OC)c1O,-11.4,–
Brc1ccc(CN2CCN(c3ccccc3)CC2)o1,-0.297,–
Cc1cc(N2CCN(c3ccccc3)CC2)n2ncnc2n1,-4.68,–
CCCn1c(CCC(=O)O)ccc1-c1cccs1,-6.04,–
Nc1ccc(-c2nc3ccccc3[nH]2)cc1,-5.97,–
O=C(NC1CCCCC1)N1CCN(c2ccc(Cl)cc2)CC1,-0.46,–
Cc1ccc(Nc2c(-c3ccccc3O)nc3ncccn23)cc1,-0.343,–
CN(C)c1ccc(C(=O)Nc2nc3c(s2)CCCC3)cc1,-0.229,–
O=C(NNS(=O)(=O)c1ccc(F)cc1)c1cc2ccccc2cc1O,-9.25,–
Cc1ccc(S(=O)(=O)NNC(=O)c2ccc3ccccc3n2)cc1,-12.9,–
S=c1[nH]nc(-c2ccncc2)n1/N=C/C=C/c1ccccc1,-11.5,–

SMILES,"activity change, negative = inhibition [%]",AC50
CC(=O)c1ccc(S(=O)(=O)Nc2cccc(S(=O)(=O)NC3=NCCC3)c2)cc1,0.003,–
Cn1c(=O)c2c(nc(N/N=C/c3ccncc3)n2Cc2ccccc2)n(C)c1=O,-3.48,–
O=C(C1CCCN(S(=O)(=O)c2cnc[nH]2)C1)N1CCN(c2ccc(Cl)cc2)CC1 (stereo not given),-7.06,–
Cc1ccc(S(=O)(=O)N2CCN=C2SCc2cccnc2)cc1,-1.98,–
S=c1[nH]nc(C2CCCCC2)n1/N=C/c1ccccn1,-9.61,–
COc1ccccc1-n1cnc2cc(NCc3ccccc3O)ccc21,-0.965,–
O=C(Cn1cnc2ccccc21)N/N=C/c1ccccn1,-0.451,–
CCN(CC)c1ccc(NC(=O)c2nc3nc(C)cc(C(F)F)n3n2)cc1,–,10.3 µM (active)
O=C1N/C(=N\S(=O)(=O)Cc2ccccc2)S/C1=C/c1cc([N+](=O)[O-])ccc1O,-0.915,–
Nc1ccc2nc(NC(=O)C3CCCCC3)sc2c1,-15.8,–
c1ccc(CNc2ncnc3sc4c(c23)CCCC4)nc1,0.476,–
O=C(c1ccc2c(c1)OCO2)N1CCN(c2ccccc2)CC1,0.839,–
COc1cccc(/C=N/NC(=O)NC2CCCCC2)c1O,-11.7,–
O=C(CN1C(=O)CCC1=O)NNc1ccc2ccccc2c1,–,0.0915 µM (active)
COc1ccccc1N1CCN(CCc2n[nH]c(=S)n2-c2ccccc2)CC1,-1.88,–
O=Cc1ccc(O)c(O)c1,-9.22,–
COc1ccccc1NC(=O)Nc1ncccc1C,-3.86,–
CCc1c(C)c2cc(Cl)c(O)c(CN3CCCCC3)c2oc1=O,-0.144,–
CCCCCCCc1c(C#N)c(N)[nH]c(=S)c1C#N,-5.05,–
Cc1cc(C(=O)NNc2ccc(F)cc2F)no1,2.69,–

SMILES,"activity change, negative = inhibition [%]",AC50
Cc1ccc(C2C(C#N)=C(N)Oc3cc(N)ccc32)cc1 (stereo not given),0.893,–
CC(NC(=O)C(=O)N1CCCCC1)C(c1cccs1)N1CCN(c2ccc(F)cc2)CC1 (stereo not given),-2.02,–
O=C1NC(=O)/C(=C/c2cc3c(cc2Br)OCO3)S1,-2.95,–
CCn1c(-c2ccc(Cl)cc2)n[nH]c1=S,-8.41,–
Cc1cc(C(=O)Nc2nnc(-c3ccccc3)s2)no1,4.74,–
Nc1ccc2nc(COc3ccccc3)[nH]c2c1,-2.37,–
COc1ccc(N2CCC(CNC(=O)Nc3ccc(OC)cc3OC)C2)cc1 (stereo not given),-2.98,–
O=C1CS/C(=N/N=C/c2ccco2)N1Cc1ccc(F)cc1,-1.89,–
COc1cccc(/C=N/NC(=O)CNC(=O)c2ccncc2)c1O,-1.7,–
COc1ccc(C2=CSC3=NNC4(CCCCC4)NN23)cc1,-0.282,–
Oc1ccccc1N1CCN(c2nnnn2-c2ccccc2)CC1,2.71,–
COc1cc(CNc2ncc(-c3ccc(Cl)cc3)n2C)cc(OC)c1OC,-1.7,–
O=C(CCN1CCN(C(c2ccccc2)c2ccccc2)CC1)N/N=C/c1ccc(O)cc1,-4.67,–
CN(C)c1ccc(-c2n[nH]c(=S)n2-c2ccccc2)cc1,-1.29,–
Cc1cc(C)c(S(=O)(=O)Nc2ccc(O)cc2)c(C)c1,–,9.93 µM (active)
O=c1/c(=C/c2ccc(O)cc2)sc2n1CCCN=2,–,9.71 µM (active)
COc1ccc(OC)c(C2C(C#N)=C(N)Oc3cc(N)ccc32)c1 (stereo not given),-8.04,–
COc1cc(/C=N/N2C(C)CCCC2C)cc(Br)c1O (stereo not given),-7.59,–
CCN(CC)c1ccc(C(=O)N/N=C(\C)c2ccc(O)cc2)cc1,-5.31,–
Nc1ccc2oc(-c3cccs3)nc2c1,0.849,–
